Compound activity (PubChem)
Only some compounds are listed: those with a hit (about 4.7% of all), similar ones and a draw of the others.
PfHsp90 set2: inhibits growth of yeast expressing Plasmodium falciparum Hsp90; S. cerevisiae expressing PfHsp90, BacTiter-Glo ATP, 48 h; yeast lacking PDR1 and PDR3 efflux regulators; inhibition, % at 9.4 µM; 310,000 compounds, 0.32% hits; AID 504621;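 active = every replicate shows inhibition above about 80%, whatever the replicate mean, limit read from the data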;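 note: 0% = DMSO neutral controls and 100% = 20 µM radicicol positive controls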
tim23-1 inh: growth inhibitors of tim23-1 mutant yeast; S. cerevisiae tim23-1 growth, BacTiter-Glo luminescence, 24 h; inhibition, % at 20 µM; 330,000 compounds, 1.3% hits; AID 463212;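 active = growth inhibition of the mutant yeast at or above 50%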;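 note: temperature-sensitive mutant grown at 25 °C; plate controls were DMSO-treated mutant yeast for no effect and medium wells lacking yeast for full effect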
tim10-1 inh: tim10-1 yeast growth inhibition. 330,000 compounds, 2.2% hits. inhibition, % at 20 µM. S. cerevisiae tim10-1 ts strain growth, BacTiter-Glo, 24 h;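 active = inhibition of at least 40%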;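 note: mutant grown at 25 °C; 0% = DMSO wells with yeast and 100% = wells holding no yeast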
TIM10 inh: inhibits growth of TIM10 yeast strain | S. cerevisiae TIM10 strain growth, BacTiter-Glo luminescence, 24 h | 330,000 compounds, 1.4% hits | inhibition, % at 10 µM;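 active = inhibition of 40% or more at the single tested concentration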;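 note: wild-type TIM10 isogenic control strain grown at permissive 25 °C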
ATG4B inh: blocks human ATG4B protease cleavage of LC3 substrate; Q9Y4P1; inhibition, % at 8.33 µM; ATG4B cleavage of LC3-PLA2, NBD-HPC fluorescence, 1 h; 340,000 compounds, 0.51% hits; in the data active = inhibition above about 40%
Target sequence (Q9Y4P1 whole entry, looked up): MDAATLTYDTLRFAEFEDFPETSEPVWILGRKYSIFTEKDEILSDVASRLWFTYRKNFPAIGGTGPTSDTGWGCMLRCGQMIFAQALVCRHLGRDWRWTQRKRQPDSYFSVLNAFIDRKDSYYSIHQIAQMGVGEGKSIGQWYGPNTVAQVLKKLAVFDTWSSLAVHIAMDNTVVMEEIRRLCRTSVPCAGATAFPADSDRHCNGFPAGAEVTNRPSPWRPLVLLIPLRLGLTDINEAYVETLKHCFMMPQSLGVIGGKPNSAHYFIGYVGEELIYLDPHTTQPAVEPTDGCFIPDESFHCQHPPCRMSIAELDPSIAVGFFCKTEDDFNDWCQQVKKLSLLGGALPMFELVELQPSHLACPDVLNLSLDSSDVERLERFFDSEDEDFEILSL
SKKanGAS inh: inhibitors of SKKanGAS S. pyogenes growth in kanamycin (SK-promoter or general growth effect); BacTiter-Glo, 6 h; inhibition, % at 7.5 µM; 300,000 compounds, 1.3% hits; AID 1662;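 active = mean replicate score, as percent of positive control median, at least 50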;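 note: strain carries kanamycin resistance gene driven by streptokinase promoter and grows in 40 µg/ml kanamycin; loss of luminescence reflects streptokinase promoter inhibition or plain growth inhibition; 0% = median of DMSO wells and 100% = positive control at its reference dose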
tim23-1 confirm: confirmation of tim23-1 mutant yeast growth inhibitors | shares compounds with tim23-1 inh | S. cerevisiae tim23-1 growth, BacTiter-Glo luminescence, 24 h | inhibition, % at 20 µM | 4,400 compounds, 83% hits;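 active = inhibition above about 39% in either of two replicate wells at 20 µM, limit read from the data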;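 note: temperature-sensitive tim23-1 mutant grown at 25 °C; 0% = DMSO wells with yeast and 100% = medium wells without yeast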
Active calls of the source: *; ? = inconclusive; . = not tested or not shown.

SMILES	PfHsp90 set2	tim23-1 inh	tim10-1 inh	TIM10 inh	ATG4B inh	SKKanGAS inh	tim23-1 confirm
CC1=NN(c2ccc(Cl)cc2)C(=O)C1C(c1ccccc1O)c1c(C)[nH]n(-c2ccc(Cl)cc2)c1=O (stereo unspecified)	-43	57*	39	31	38	3	49*
CN(C)S(=O)(=O)c1ccc(C(=O)Nc2nnc(-c3cccs3)o2)cc1	20	-7	9	11	2	-2	.
Cc1ccccc1OC(C)C(=O)Nc1ccc2c(c1)OCO2 (stereo unspecified)	13	17	23	-6	-6	-7	.
CC(Sc1nnnn1C)C(=O)Nc1nc(-c2ccc(F)c(F)c2)cs1 (stereo unspecified)	-3	34	29	17	-16	.	.
O=C1S/C(=C\c2ccccn2)C(=O)N1Cc1ccccc1F	-6	-6	10	7	-2	-2	.
O=C(N/N=C/c1coc2ccccc2c1=O)c1ccc(Cl)cc1	13	54*	25	21	5	-9	43*
O=[N+]([O-])c1ccc(NN=Cc2ccc3c(c2)OCO3)nc1	-16	.	.	.	-4	.	.
COc1ccc(NC(=O)/C=C/c2cccc(Br)c2)cn1	-4	87*	-56	13	-2	-2	24
N=C1/C(=C\c2coc3ccccc3c2=O)C(=O)N=C2SC=CN12	8	65*	22	8	-7	20	71*
CCCCCCC(=O)Nc1nc(C)c(-c2csc(Nc3ccc(Cl)cc3)n2)s1	-3	24	39	23	-8	17	.
C/C(N)=C(/C#N)C(=O)COC(=O)c1cccc2ccccc12	3	-6	23	27	-12	-14	.
COc1ccc(C(=O)Nc2nc3ccccc3s2)cc1	1	55*	-12	6	-4	-1	25
O=C(CCN1C(=O)C2C3CCC(C3)C2C1=O)Nc1ccc([N+](=O)[O-])cc1 (stereo unspecified)	13	8	4	12	-13	-6	.
COc1cc(/C=C(/C#N)c2ccccc2)ccc1Oc1ccc([N+](=O)[O-])cn1	.	28	23	2	6	-6	.
CCCCOCCCNC(=O)C1c2ccccc2Oc2ccccc21	-1	20	19	-8	8	4	.
COc1c(O)c(=O)n2c3ccccc3c3ccnc1c32	26	62*	36	35	-9	-5	78*
C=CCn1cccc(C(=O)Nc2ccc(Cl)cc2)c1=O	-32	53*	22	18	-8	-3	21
CC(C)c1ccc(NC(=O)C(c2ccccc2)N2CCC3(CC2)OCCO3)cc1 (stereo unspecified)	-19	52*	35	38	-13	-1	50*
O=c1oc2ccccc2c(Nc2ccccc2O)c1[N+](=O)[O-]	-7	-13	11	9	1	1	.
Cc1ccc(S(=O)(=O)c2c(C)nn(C(C)(C)C)c2OC(=O)c2cccs2)cc1	2	51*	30	24	9	4	39
Cc1ccc(-n2c(SCC(=O)Nc3cc(S(=O)(=O)N4CCOCC4)ccc3Cl)nc3ccccc3c2=O)cc1	-26	20	18	7	-2	0	.
COc1ccccc1C(=O)Nc1cccc(S(=O)(=O)N2CCCC2)c1	-26	98*	6	2	-10	-5	29
Cc1ccc(C(=O)O/N=C(\N)c2ccc(Br)cc2)cc1C	-1	21	36	21	-14	-10	.
COc1ccc(NC(=O)/C=C/c2ccc(C)o2)cc1S(=O)(=O)N1CCOCC1	0	12	13	-3	-11	-1	.
COc1ccc(CCN2C(=O)CSC2c2cccc([N+](=O)[O-])c2)cc1OC (stereo unspecified)	-14	17	14	-9	0	0	.
SMILES	PfHsp90 set2	tim23-1 inh	tim10-1 inh	TIM10 inh	ATG4B inh	SKKanGAS inh	tim23-1 confirm
Cc1ccccc1OCCCSc1nc2ccccc2[nH]1	-34	68*	14	28	11	-17	64*
CC12CCC(c3c(C(=O)Nc4nccs4)nn(-c4ccccc4)c31)C2(C)C (stereo unspecified)	-27	59*	22	34	38	?	57*
CN1C(=O)/C(=C2\SC(N)=NC2=O)c2ccccc21	-10	-14	14	-13	2	-5	.
O=C(NC(=O)c1ccccc1Cl)Nc1ccc(-c2cnco2)cc1	5	2	16	12	-7	4	.
Cc1ccc(/C(N)=N/OC(=O)c2cccc(Cn3cc(C(F)(F)F)ccc3=O)c2)cc1	-4	59*	39	23	-10	-9	60*
O=C(Nc1ccc(-c2nc3ncccc3o2)cc1)c1ccc([N+](=O)[O-])o1	-8	65*	27	36	5	14	83*
